{"source": "the supplement of paper PMC9135407", "system": "primary human hepatic stellate cells (donor 1)", "experiment": "scaled lipid accumulation score (0 = DMSO-like, 1 = nortriptyline-like); higher = stronger HSC inactivation (lipid re-accumulation), active = hit call of the paper", "conditions": "48 h", "description": "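Primary lipid accumulation screen in primary human hepatic stellate cell myofibroblasts (donor 1, passage 8) in 384-well plates. 100 nL of library compound was pin-transferred into 30 µL medium in duplicate, and cells were treated for 48 h. The 'Scaled' score combines distance from plate baseline, toxicity and reproducibility penalties, and is normalised to nortriptyline (positive) and DMSO (negative) controls on each plate. A hit is defined as scaled >0.85 or among the top 3 wells per plate.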", "key": {"[1]": {"conditions": "library stock concentration: 3.33 mM"}, "[2]": {"conditions": "library stock concentration: 10 mM"}, "[3]": {"conditions": "library stock concentration: 1 mM"}, "[4]": {"conditions": "library stock concentration: 2 mM"}}, "note": "Where “and” joins values, the source holds several entries; their conditions need not be identical. Equal entries are not always repeated. Structures can show the parent of a compound that is named as a salt. Hit rate of the full screen: of about 5,800 compounds, about 620 (11%) showed activity. What follows is part of a selection rich in actives, with near analogues and random picks from the rest. Values without a mark were called inactive.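 The calls were made as follows: active = score above a cut-off or among the top three wells of a plate; in these data no inactive exceeds 0.85.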", "data": [{"smiles": "CC(=O)Nc1ncc([N+](=O)[O-])s1", "note": "[Nithiamide]", "values": [{"measurement": "scaled lipid accumulation score", "setting": "[1]", "value": "≤ 0"}, {"measurement": "scaled lipid accumulation score", "setting": "[2]", "value": "≤ -0.001"}]}, {"smiles": "COc1ccc(CNC(=O)Nc2ncc([N+](=O)[O-])s2)cc1", "note": "[GSK-3b Inhibitor VIII]", "values": [{"measurement": "scaled lipid accumulation score", "setting": "[1]", "value": "≤ 0"}]}, {"smiles": "COc1ccc(CNC(=O)Nc2ncc([N+](=O)[O-])s2)cc1", "note": "[listing 1 of 2 here]", "values": [{"measurement": "scaled lipid accumulation score", "setting": "[2]", "value": "0.864 (active)"}]}, {"smiles": "COc1ccc(CNC(=O)Nc2ncc([N+](=O)[O-])s2)cc1", "note": "[listing 2 of 2 here]", "values": [{"measurement": "scaled lipid accumulation score", "setting": "[1]", "value": 0.006}]}, {"smiles": "CC(=O)Nc1ncc([N+](=O)[O-])s1", "values": [{"measurement": "scaled lipid accumulation score", "setting": "[2]", "value": "≤ 0"}]}, {"smiles": "O=C(c1ccccc1)c1ccc(N2CCOCC2)cc1O", "note": "[DNA-PK Inhibitor V]", "values": [{"measurement": "scaled lipid accumulation score", "setting": "[1]", "value": "≤ 0"}]}, {"smiles": "CCCCC(C)(C)[C@H](O)/C=C/[C@H]1C(=O)C[C@H](O)[C@@H]1C/C=C\\CCCC(=O)O", "note": "[16,16-dimethyl Prostaglandin D2]", "values": [{"measurement": "scaled lipid accumulation score", "setting": "[3]", "value": "≤ 0"}]}, {"smiles": "O=C1NC(=O)[C@@H](c2cn3c4c(cccc24)CCC3)[C@@H]1c1c[nH]c2ccccc12", "note": "[Tivantinib]", "values": [{"measurement": "scaled lipid accumulation score", "setting": "library stock concentration: 80 uM", "value": "≤ -0.009"}, {"measurement": "scaled lipid accumulation score", "setting": "library stock concentration: 400 uM", "value": 0.071}, {"measurement": "scaled lipid accumulation score", "setting": "[4]", "value": "≤ -0.009"}, {"measurement": "scaled lipid accumulation score", "setting": "[2]", "value": 0.169}]}, {"smiles": "CCCCCC(=O)CC[C@H]1C(=O)C[C@H](O)[C@@H]1C/C=C\\CCCC(=O)O", "note": "[13,14-dihydro-15-keto Prostaglandin D2]", "values": [{"measurement": "scaled lipid accumulation score", "setting": "[3]", "value": "≤ 0"}]}, {"smiles": "C=CC(=O)Nc1cccc(Nc2nc(Nc3ccc(N4CCN(C(C)=O)CC4)cc3OC)ncc2C(F)(F)F)c1", "values": [{"measurement": "scaled lipid accumulation score", "setting": "[1]", "value": "≤ -0.009"}, {"measurement": "scaled lipid accumulation score", "setting": "[2]", "value": 0.063}]}, {"smiles": "C=CC(=O)Nc1cc(Nc2nccc(-c3cn(C)c4ccccc34)n2)c(OC)cc1N(C)CCN(C)C", "note": "[listing 1 of 3 here]", "values": [{"measurement": "scaled lipid accumulation score", "setting": "[2]", "value": "≤ 0"}]}, {"smiles": "COc1cc(N2CCN(C)CC2)ccc1Nc1nccc(-c2cn(C)c3cnccc23)n1", "values": [{"measurement": "scaled lipid accumulation score", "setting": "[1]", "value": "≤ -0.009"}, {"measurement": "scaled lipid accumulation score", "setting": "[2]", "value": 0.446}]}, {"smiles": "C=CC(=O)Nc1cc(Nc2nccc(-c3cn(C)c4ccccc34)n2)c(OC)cc1N(C)CCN(C)C", "note": "[listing 2 of 3 here]", "values": [{"measurement": "scaled lipid accumulation score", "setting": "[1]", "value": "0.983 (active)"}]}, {"smiles": "C=CC(=O)Nc1cc(Nc2nccc(-c3cn(C)c4ccccc34)n2)c(OC)cc1N(C)CCN(C)C", "note": "[listing 3 of 3 here]", "values": [{"measurement": "scaled lipid accumulation score", "setting": "[4]", "value": "1.01 (active)"}]}, {"smiles": "C=CC(=O)Nc1cccc(Nc2nc(Nc3ccc(NC4CN(CCF)C4)cc3OC)ncc2C(F)(F)F)c1", "values": [{"measurement": "scaled lipid accumulation score", "setting": "[1]", "value": "≤ -0.009"}, {"measurement": "scaled lipid accumulation score", "setting": "[2]", "value": 0.811}]}, {"smiles": "CCN1CCCC1CNC(=O)c1cc(S(N)(=O)=O)ccc1OC", "note": "(single isomer, unassigned; (-)) [(-)-Sulpiride]", "values": [{"measurement": "scaled lipid accumulation score", "setting": "[2]", "value": "≤ 0"}]}, {"smiles": "O=C1CCc2c(ccc3ccccc23)O1", "note": "[Splitomicin]", "values": [{"measurement": "scaled lipid accumulation score", "setting": "[2]", "value": "≤ -0.006"}]}, {"smiles": "CCCCC[C@@H](O)/C=C/[C@@H]1[C@H](C/C=C\\CCCC(=O)O)[C@@H](O)C[C@H]1O", "note": "[8-iso-15(R)-Prostaglandin F2.alpha.]", "values": [{"measurement": "scaled lipid accumulation score", "setting": "[3]", "value": "≤ 0"}]}, {"smiles": "CCCCC[C@H](O)/C=C/[C@@H]1[C@@H](C/C=C\\CCCC(=O)NC(CO)CO)[C@@H](O)C[C@H]1O", "note": "[Prostaglandin F2.alpha. serinol amide]", "values": [{"measurement": "scaled lipid accumulation score", "setting": "[3]", "value": "≤ 0"}]}, {"smiles": "Nc1ncnc2c1c(I)cn2[C@@H]1O[C@H](CO)[C@@H](O)[C@H]1O", "note": "[5-Iodotubercidin]", "values": [{"measurement": "scaled lipid accumulation score", "setting": "[1]", "value": "≤ 0"}]}, {"smiles": "CCCCC[C@H](O)/C=C/[C@H]1C=CC(=O)[C@@H]1C/C=C\\CCCC(=O)O", "note": "[Prostaglandin A2]", "values": [{"measurement": "scaled lipid accumulation score", "setting": "[3]", "value": "≤ 0 and ≤ -0.021"}]}, {"smiles": "N=C(N)NC(=O)Cc1c(Cl)cccc1Cl", "note": "[Guanfacine HCl]", "values": [{"measurement": "scaled lipid accumulation score", "setting": "library stock concentration: 7.1 mM", "value": "≤ -0.006"}]}, {"smiles": "N=C(N)N/N=C/c1c(Cl)cccc1Cl", "note": "[Guanabenz acetate]", "values": [{"measurement": "scaled lipid accumulation score", "value": 0.45}, {"measurement": "scaled lipid accumulation score", "setting": "library stock concentration: 6.9 mM", "value": 0.304}, {"measurement": "scaled lipid accumulation score", "setting": "library stock concentration: 8.7 mM", "value": 0.227}, {"measurement": "scaled lipid accumulation score", "setting": "[2]", "value": "0.426 and 0.365"}]}, {"smiles": "N=C(N)N/N=C/c1c(Cl)cccc1Cl", "note": "[Guanabenz Acetate]", "values": [{"measurement": "scaled lipid accumulation score", "setting": "[1]", "value": "≤ 0"}, {"measurement": "scaled lipid accumulation score", "setting": "[2]", "value": 0.578}]}, {"smiles": "N=C(N)NC(=O)Cc1c(Cl)cccc1Cl", "note": "[Guanfacine hydrochloride]", "values": [{"measurement": "scaled lipid accumulation score", "value": "≤ 0"}, {"measurement": "scaled lipid accumulation score", "setting": "[2]", "value": "0.148 and 0.048"}]}, {"smiles": "CC(=O)O.N=C(N)N/N=C/c1c(Cl)cccc1Cl", "note": "[Guanabenz acetate]", "values": [{"measurement": "scaled lipid accumulation score", "setting": "[2]", "value": "0.999 (active)"}]}, {"smiles": "CCCCCC#CCC#CCC#CCC#CCCCC(=O)O", "note": "[5,8,11,14-Eicosatetraynoic acid]", "values": [{"measurement": "scaled lipid accumulation score", "setting": "[3]", "value": "≤ -0.021"}]}, {"smiles": "CCCCCCCCCCCCCCCC(=O)N[C@H]1CCOC1=O", "note": "[N-hexadecanoyl-L-Homoserine lactone]", "values": [{"measurement": "scaled lipid accumulation score", "setting": "[3]", "value": "≤ 0"}]}, {"smiles": "C(=C/CCN(C)C)(/c1c2cccc1)\\c3c(cccc3)C=C2.Cl", "note": "[Cyclobenzaprine hydrochloride]", "values": [{"measurement": "scaled lipid accumulation score", "setting": "[2]", "value": "0.991 (active)"}]}, {"smiles": "CN(C)CCC=C1c2ccccc2C=Cc2ccccc21.Cl", "note": "[Cyclobenzaprine HCl]", "values": [{"measurement": "scaled lipid accumulation score", "setting": "[1]", "value": "0.507 (active)"}]}, {"smiles": "C(/c1c2cccc1)(=C/CCN(C)C)\\c3c(cccc3)C=C2.Cl", "note": "[Cyclobenzaprine hydrochloride]", "values": [{"measurement": "scaled lipid accumulation score", "value": "0.86 (active)"}]}, {"smiles": "CN(C)CCC=C1c2ccccc2C=Cc2ccccc21", "note": "[Cyclobenzaprine HCl]", "values": [{"measurement": "scaled lipid accumulation score", "setting": "[2]", "value": 0.745}]}, {"smiles": "CN(C)CCC=C1c2ccccc2C=Cc2ccccc21", "note": "[Cyclobenzaprine hydrochloride]", "values": [{"measurement": "scaled lipid accumulation score", "setting": "library stock concentration: 6.4 mM", "value": 0.579}, {"measurement": "scaled lipid accumulation score", "setting": "[2]", "value": 0.568}]}, {"smiles": "CC(C(=O)O)c1ccc(CC2CCCC2=O)cc1", "note": "(stereo not drawn)", "values": [{"measurement": "scaled lipid accumulation score", "setting": "[2]", "value": "≤ 0"}]}, {"smiles": "CC(C(=O)O)c1ccc(CC2CCCC2=O)cc1", "note": "(stereo not drawn) [loxoprofen]", "values": [{"measurement": "scaled lipid accumulation score", "setting": "[2]", "value": 0.127}]}, {"smiles": "C=C1CC[C@H](O)C/C1=C/C=C1\\CCC[C@]2(C)[C@@H]([C@H](C)CCCC(C)(C)O)CC[C@@H]12", "note": "[Calcifediol]", "values": [{"measurement": "scaled lipid accumulation score", "setting": "[1]", "value": "≤ 0"}, {"measurement": "scaled lipid accumulation score", "setting": "library stock concentration: 5 mM", "value": 0.042}, {"measurement": "scaled lipid accumulation score", "setting": "[2]", "value": "≤ 0"}]}, {"smiles": "Nc1nc2c(ncn2[C@@H]2O[C@H](CO)[C@@H](O)[C@@H]2O)c(=O)[nH]1", "note": "[Ara-G hydrate]", "values": [{"measurement": "scaled lipid accumulation score", "setting": "[2]", "value": "≤ 0"}]}, {"smiles": "Oc1ccc(OC2CCCCO2)cc1", "note": "(stereo not drawn) [Deoxyarbutin]", "values": [{"measurement": "scaled lipid accumulation score", "setting": "[1]", "value": "≤ 0"}, {"measurement": "scaled lipid accumulation score", "setting": "[2]", "value": "≤ -0.001"}]}, {"smiles": "CC(=O)N(CC(O)CO)c1c(I)c(C(=O)NCCO)c(I)c(C(=O)NCC(O)CO)c1I", "note": "(stereo not drawn)", "values": [{"measurement": "scaled lipid accumulation score", "setting": "[2]", "value": "≤ 0"}]}, {"smiles": "O=C(OC[C@@H]1O[C@H]1c1ccccc1)Oc1ccc([N+](=O)[O-])cc1", "values": [{"measurement": "scaled lipid accumulation score", "setting": "[3]", "value": "≤ 0"}]}, {"smiles": "CCCCC[C@H](O)/C=C/[C@@H]1[C@@H](CC(=O)CCCCC(=O)O)[C@@H](O)C[C@H]1O", "note": "[6-keto Prostaglandin F1.alpha.]", "values": [{"measurement": "scaled lipid accumulation score", "setting": "[3]", "value": "≤ 0"}]}, {"smiles": "CCCCC[C@H](O)/C=C/[C@@H]1[C@@H](CC(=O)CCCCC(=O)O)[C@@H](O)C[C@H]1O", "note": "[6-Keto-prostaglandin F1a]", "values": [{"measurement": "scaled lipid accumulation score", "setting": "[3]", "value": "≤ -0.021"}]}]}
